# Source: PubChem BioAssay (NCI)
# About 83,000 compounds went through this panel and 20% of them were active in at least one assay; those are over-represented in the sample as a whole.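 A percent growth of 40 corresponds to 60% growth inhibition; 0 means no net growth; -100 means all cells died. Active threshold: below 10.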 Active and inactive are the calls of the source.
# System: HL-60(TB) leukemia
# Assay: NCI-60 one-dose screen, 48 h (100 = growth as untreated, 0 = no growth, -100 = all killed)
# Settings: 10 µM unless noted
row,SMILES,growth
1,CC1=C2C(=C[C@@](C)(CO)[C@@H]2O)/C(=N\N)[C@](C)(O)C12CC2,-22.1% (active)
2,COc1ccccc1NC(=O)c1ccc(NC(=O)CCl)s1,-53.8% (active)
3,Clc1ccc(-c2nc3ccc(-c4nnc(SCc5ccccc5)o4)cc3[nH]2)cc1,51.8% (inactive)
4,Cc1ccc2c(c1)/C(=C/C(=O)c1cc3ccccc3oc1=O)C(=O)N2,53% (inactive)
5,O=C(COc1ccc(NC(=O)Nc2ccc(Cl)c(Cl)c2)cc1)N=Nc1c(O)[nH]c2ccccc12,40.1% (inactive)
6,O=c1oc2ccc(Br)cc2cc1C1=CSc2nc3sc4c(c3c(=O)n2N=C1)CCCC4,45.4% (inactive)
7,N#Cc1c(-c2ccccc2Cl)cc(-c2ccc3ccccc3c2)[nH]c1=O,71.9% (inactive)
8,CCOC(=O)c1sc(N/N=C(\C)c2ccc3c(c2)Nc2ccccc2S3)nc1C,22.1% (inactive)
9,CC1CN(c2oc(-c3ccc([N+](=O)[O-])cc3)nc2C#N)CC(C)O1 (configuration not stated),95% (inactive)
10,Cc1ccn2c(C(=O)c3ccc(Br)cc3)cc(-c3cc(-c4ccc(N(C)C)cc4)c(C#N)c(N)n3)c2c1,89.5% (inactive)
11,O=C1Nc2cc(-c3ccc(NS(=O)(=O)c4ccc(C(F)(F)F)cc4)cc3)ccc2/C1=C/c1ccc[nH]1,1.77% (active)
12,CC1=NN(C2=NC(=O)C(CC(=O)Nc3ccccc3C(F)(F)F)S2)C(c2ccc(N(C)C)cc2)C1 (configuration not stated),10.7% (inactive)
